Assay outcomes as filed in PubChem BioAssay.
Most compounds without a hit are left out; they make up all but 1.3% or so of the library.
Fam108B inh: counter-screen for RBBP9 inhibitors: inhibitors of mouse Fam108B. inhibition, % at 9.51 µM. recombinant Fam108B, FP-Rh probe fluorescence polarization. AID 1947. actives 0.33% (n = 300,000);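 active = inhibition above the screen mean inhibition plus 3 SD, computed separately per campaign, cut at about 18% in these data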;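 note: inhibitors lower polarization as less probe binds the enzyme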
PME-1 inh: PME-1 (human) inhibition; actives 0.53% (n = 320,000); inhibition, % at 5.9 µM; AID 2130; recombinant PME-1, FP-Rh probe fluorescence polarization; Q9Y570;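 active = inhibition above the campaign mean of all compounds plus 3 SD, cut at about 26% in these data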;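 note: competitive labeling of PME-1 active site by serine hydrolase directed probe; inhibitors block probe labeling so polarization falls and inhibition rises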
Target sequence (Q9Y570 whole entry, looked up): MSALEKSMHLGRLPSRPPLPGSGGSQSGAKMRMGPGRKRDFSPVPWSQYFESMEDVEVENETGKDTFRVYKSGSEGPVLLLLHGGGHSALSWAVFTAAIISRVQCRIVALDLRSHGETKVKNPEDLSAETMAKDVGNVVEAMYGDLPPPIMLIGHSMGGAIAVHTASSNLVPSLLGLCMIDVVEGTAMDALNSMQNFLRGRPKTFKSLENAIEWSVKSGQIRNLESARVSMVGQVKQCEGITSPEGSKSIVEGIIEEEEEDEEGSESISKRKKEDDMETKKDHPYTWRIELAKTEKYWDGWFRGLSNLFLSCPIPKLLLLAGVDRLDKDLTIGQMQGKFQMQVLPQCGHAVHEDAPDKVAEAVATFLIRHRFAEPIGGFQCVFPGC
LYPLA2 counter: LYPLA2 (human) inhibition in PME1 counter-screen; recombinant LYPLA2, FP-Rh probe fluorescence polarization; inhibition, % at 5.9 µM; actives 0.38% (n = 320,000); AID 2177;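 active = inhibition above the screen-wide mean plus 3 SD, limit set per campaign, cut at about 26% in these data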
Target sequence (O95372 whole entry, looked up): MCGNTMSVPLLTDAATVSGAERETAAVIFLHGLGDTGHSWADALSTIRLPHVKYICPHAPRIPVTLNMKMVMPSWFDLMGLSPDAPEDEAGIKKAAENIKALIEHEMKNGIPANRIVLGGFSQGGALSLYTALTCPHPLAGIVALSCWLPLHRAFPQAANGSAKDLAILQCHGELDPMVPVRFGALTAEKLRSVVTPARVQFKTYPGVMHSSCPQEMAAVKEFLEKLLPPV
LYPLA1 counter: LYPLA1 (human) inhibition in PME1 counter-screen. inhibition, % at 5.9 µM. actives 0.16% (n = 320,000). O75608. recombinant LYPLA1, FP-Rh probe fluorescence polarization;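 active = inhibition above the mean of all tested compounds plus 3 SD, set per campaign, cut at about 14% in these data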;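 note: inhibitors block serine hydrolase probe labeling of LYPLA1 so polarization falls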
PREPL inhibitor: inhibitors of human prolyl oligopeptidase-like enzyme PREPL | Q4J6C6 | recombinant PREPL, fluorescence polarization activity-based probe | inhibition, % at 5.96 µM | actives 0.68% (n = 320,000) | AID 2751; in the data active = inhibition above about 43%
LYPLA2 conf: counter-screen for PME1 inhibitors: confirmation of human LYPLA2 inhibitors; shares compounds with LYPLA2 counter; recombinant LYPLA2, FP-Rh probe fluorescence polarization; inhibition, % at 5.9 µM; actives 72% (n = 1,100);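 active = mean inhibition across replicates above the hit cutoff set in the primary screen, cut at about 26% in these data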;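 note: blocked labeling of the enzyme by serine hydrolase FP-Rh probe lowers polarization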
LYPLA2 gel ABPP: blocks human acyl-protein thioesterase 2 in gel ABPP; shares compounds with LYPLA2 counter; rhLYPLA2 in mouse brain proteome, gel ABPP FP-Rh; AID 652029; inhibition, % at 20 µM; actives 30% (n = 150);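 active = inhibition of LYPLA2 enzyme probe labeling above about 50%, limit read from the data; inactive = inhibition below that limit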;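 note: loss of FP-Rh probe labeling of the LYPLA2 gel band measured as band density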
Numbers stand for hits; n = inactive; x = no result given.

SMILES | Fam108B inh | PME-1 inh | LYPLA2 counter | LYPLA1 counter | PREPL inhibitor | LYPLA2 conf | others
Cc1cc(C)cc(NC(=O)CN2C(=O)COc3ccc(S(=O)(=O)N4CCCC4)cc32)c1 | n | n | 37 | n | n | 33
Cc1ccc(NC(=O)[C@@H]2CCCN2S(=O)(=O)c2ccc(Cl)cc2)cc1 | x | x | x | x | n | x
Cn1c(C(=O)N2CCN(c3cccc(C(F)(F)F)c3)CC2)cc2sccc21 | n | n | 27 | n | n | n
O=[N+]([O-])c1ccccc1OCCNCc1ccccc1 | n | n | n | n | n | x
Cc1cc(F)ccc1NCc1cc2c(cc1[N+](=O)[O-])OCO2 | n | n | 27 | n | n | n
CCN(C(=O)CSc1nnc(CNc2cccc(OC)c2)n1C1CCCCC1)C1CCS(=O)(=O)C1 (stereo not drawn) | n | n | n | n | n | x
COc1ccc2ccccc2c1/C=N/NC(=O)c1cccc(Br)c1 | n | n | n | n | n | x
Cc1ccc(NC(=O)c2cccc(Oc3ccc([N+](=O)[O-])cc3)c2)c(C(=O)O)c1 | n | n | 26 | n | n | 38
Nc1ccc(C(=O)O)cc1 | n | n | n | n | n | x
CC(=O)c1ccc(N2CCN(C(=O)c3ccc(Cn4c(=S)[nH]c5ccc(N6CCOCC6)cc5c4=O)cc3)CC2)cc1 | n | n | 44 | n | n | 34
CN(CCC1CCOCC1)C(=O)C1CCC(=O)N(CCc2ccccc2)C1 (stereo not drawn) | n | n | n | n | n | x
Cn1c(-c2ccc(F)cc2)cnc1NCc1cc2c(cc1[N+](=O)[O-])OCO2 | n | n | 42 | n | n | 44
CC(=O)c1ccc(S(=O)(=O)N2CCC(NC(=O)Nc3cccc(F)c3)CC2)cc1 | n | n | 37.2 | n | n | 47.2
COc1ccc(/C=C2\SC(=O)N(CC(=O)Nc3ccc(F)cc3)C2=O)cc1O | n | n | 49 | n | n | 54 | LYPLA2 gel ABPP=50
CC/C(=N\Nc1ccnc2cc(Cl)ccc12)c1ccc(O)cc1 | n | n | n | n | n | x
Cc1nn(Cc2ccccc2)c(C)c1NC(=O)c1cc(-c2ccco2)on1 | n | n | n | n | n | x
COc1ccc(N2CCN(C(=O)c3ccc(CNS(=O)(=O)c4cccc(OC)c4)cc3)CC2)cc1 | n | n | 31 | n | n | n
O=C(CSc1nnc(SCc2ccc(Cl)cc2)s1)N/N=C/c1c[nH]c2ccccc12 | n | n | 45 | n | n | 58
CC1CCCC(C)N1C(=O)COC(=O)c1cc(F)c(F)cc1Cl (stereo not drawn) | x | x | x | x | n | x
O=C(c1ccc(N2CCN(C(=O)c3ccccc3)CC2)cc1)c1cccc(F)c1 | n | n | 26.6 | n | n | 30.1
O=C(Nc1cccc2ncccc12)c1ccc(Br)c([N+](=O)[O-])c1 | n | n | 33 | n | n | 47
Cc1nc(C(=O)NC2CCCCC2)sc1C1(C)CC(c2cccc([N+](=O)[O-])c2)=NO1 (stereo not drawn) | n | n | 50.3 | n | n | 59.6 | LYPLA2 gel ABPP=n
O=C(NCc1ccc(Cl)cc1)NCC(F)(F)F | n | n | 33 | n | n | n
O=c1ccc(-c2ccc(S(=O)(=O)Nc3ccccc3Cl)o2)n[nH]1 | n | n | n | n | n | x
Nc1ccccc1C(=O)NCCCN1CCN(c2cccc(Cl)c2)CC1 | n | n | 30 | n | n | 40
SMILES | Fam108B inh | PME-1 inh | LYPLA2 counter | LYPLA1 counter | PREPL inhibitor | LYPLA2 conf | others
CCC1(C)Cc2c(sc3nnn(CC(=O)Nc4ccccc4)c(=O)c23)CO1 (stereo not drawn) | n | n | 39 | n | n | 38
COCCNC(=O)c1cc(-c2ccccc2C)nn1CC1CC(c2cccnc2)=NO1 (stereo not drawn) | x | x | x | x | n | x
COc1ccc(-c2cn(Cc3ccc([N+](=O)[O-])cc3)nn2)cc1 | n | n | n | n | n | x
COc1ccc(OC)c(-c2cc(C(=O)Nc3c(C)nn(Cc4ccc(Cl)cc4)c3C)no2)c1 | n | n | 44 | n | n | 87 | LYPLA2 gel ABPP=n
CCOC(=O)C1CCCN(C(=O)c2ccc3nc(-c4cccc(OC)c4)oc3c2)C1 (stereo not drawn) | n | n | 55.8 | n | n | 57.1
Clc1cccc(C2Nc3cccc4cccc(c34)N2)c1Cl | n | n | n | n | n | x
O=C(CCCC(=O)N1CCN(c2ccc([N+](=O)[O-])cc2)CC1)c1ccccc1 | n | n | 34 | n | n | 33
O=C(Nc1ccc(Oc2ccccc2)cc1)C1CCN(c2c3c(nc4ncnn24)CCC3)CC1 | n | n | 28 | n | n | n
Cc1ccc2c(c1)C(c1ccccc1)CC(=O)O2 (stereo not drawn) | n | n | n | n | n | x
O=C1CN(C(=O)c2cccc(F)c2)C(c2ccc(F)cc2)c2cc(F)ccc2N1 (stereo not drawn) | n | n | n | n | n | x
COc1ccc(C2c3cc(OC)c(OC)cc3CCN2C(=O)c2ccccc2Br)cc1OC (stereo not drawn) | n | n | n | n | n | x
COc1ccc(C(=O)NC(=S)NCc2cccnc2)cc1OC | n | n | n | n | n | x
COC(=O)C(Cc1ccccc1)NC(=O)c1cccc(S(=O)(=O)N(C)C)c1 (stereo not drawn) | n | n | n | n | n | x
COc1cc(/C=C2\SC(=O)N(CC(=O)Nc3ccccc3F)C2=O)cc(Cl)c1O | n | n | 51 | n | n | 61
Cc1nnc(C)n1/N=C/C=C/c1ccccc1 | n | n | n | n | n | x
Cc1ccc(C(=O)N2CCN(c3ccc(C(F)(F)F)cn3)CC2)cc1 | n | n | n | n | n | x
Cc1cc(Cl)ccc1OCCCC(=O)NCCN1C(=O)S/C(=C\c2cccnc2)C1=O | n | n | n | n | n | x
CCCCOC(=O)c1ccc(NC(=O)C(=O)NCc2ccncc2)cc1 | n | n | 35 | n | n | 31
CC1=C(C)/C(=N/OC(=O)c2cccc([N+](=O)[O-])c2)C=CC1=O | n | n | n | n | n | x
O=C(CSCc1ccccc1Cl)Nc1c[nH]c(=O)[nH]c1=O | n | n | 39 | n | n | n
CC1=CN2C(=N)/C(=C/c3ccco3)C(=O)N=C2S1 | n | n | n | n | n | x
Cc1cccc(Nc2nc(Cl)ncc2F)c1C | n | n | n | n | n | x
Cc1nc2ccccc2c(=O)n1/N=C/c1ccc(N(C)C)cc1 | n | n | n | n | n | x
CCOC(=O)C1=C(C)NC2=C(C1c1ccc([N+](=O)[O-])cc1)S(=O)(=O)c1ccccc12 (stereo not drawn) | n | n | 41 | n | n | 38
COc1ccc(-c2ccc(=O)n(Cc3ccc([N+](=O)[O-])cc3)n2)cc1 | n | n | 28.9 | n | n | 29.5
OC(COc1cccc2ccccc12)CN1CCN(c2cccc(Cl)c2)CC1 (stereo not drawn) | n | n | 35 | n | n | n
CS(=O)(=O)Cc1ccc(C(=O)NC2CCCc3ccccc32)cc1 (stereo not drawn) | n | n | n | n | n | x
